Test results reported in PubChem BioAssay.
A number with no mark means an inactive call. Active and inactive are the calls of the source.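 How the source made its calls, unless noted: active means inhibition above the hit cutoff set in the earlier primary screen (cut at about 27% in these data); inactive means the rest.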

What was measured:
[1] = target: Protein phosphatase methylesterase 1 (Homo sapiens) (UniProt Q9Y570); test: PME-1 inhibitor activity retest, confirmation, biochemical, fluorescence polarization, FP-Rh probe, triplicate (AID 2171); details: recombinant PME-1, FP-Rh probe fluorescence polarization; at 5.9 µM; stronger effect = higher value;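 further: 0% = enzyme with DMSO and 100% = wells lacking PME-1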
Sequence of Protein phosphatase methylesterase 1 (Homo sapiens) (Q9Y570 whole entry, looked up, the tested form may be a part): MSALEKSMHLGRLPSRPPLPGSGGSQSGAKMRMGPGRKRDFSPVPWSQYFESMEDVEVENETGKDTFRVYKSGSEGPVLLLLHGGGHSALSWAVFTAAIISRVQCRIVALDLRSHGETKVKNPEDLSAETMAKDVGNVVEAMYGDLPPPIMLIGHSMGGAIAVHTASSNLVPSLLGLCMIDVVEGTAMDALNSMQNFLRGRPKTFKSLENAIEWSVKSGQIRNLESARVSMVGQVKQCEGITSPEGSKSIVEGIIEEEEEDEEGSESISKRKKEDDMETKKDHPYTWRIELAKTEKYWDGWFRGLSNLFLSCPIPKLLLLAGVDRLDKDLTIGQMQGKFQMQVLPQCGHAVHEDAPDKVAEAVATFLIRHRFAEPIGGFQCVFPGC

[2] = target: Nuclear receptor coactivator 3 (Homo sapiens) (UniProt Q9Y6Q9); test: SRC3 coactivator transcriptional activity inhibitors, confirmation, cell-based, luminescence, quadruplicate (AID 588792;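 active means mean inhibition over 43.08%, the solvent-only control mean plus 3 SD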;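 further: 0% = DMSO treated cells and 100% = gossypol at 36 µM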); details: HEK293 GAL4-SRC3 luciferase reporter, at 3.6 µM, stronger effect = higher value
Sequence of Nuclear receptor coactivator 3 (Homo sapiens) (Q9Y6Q9 whole entry, looked up, the tested form may be a part): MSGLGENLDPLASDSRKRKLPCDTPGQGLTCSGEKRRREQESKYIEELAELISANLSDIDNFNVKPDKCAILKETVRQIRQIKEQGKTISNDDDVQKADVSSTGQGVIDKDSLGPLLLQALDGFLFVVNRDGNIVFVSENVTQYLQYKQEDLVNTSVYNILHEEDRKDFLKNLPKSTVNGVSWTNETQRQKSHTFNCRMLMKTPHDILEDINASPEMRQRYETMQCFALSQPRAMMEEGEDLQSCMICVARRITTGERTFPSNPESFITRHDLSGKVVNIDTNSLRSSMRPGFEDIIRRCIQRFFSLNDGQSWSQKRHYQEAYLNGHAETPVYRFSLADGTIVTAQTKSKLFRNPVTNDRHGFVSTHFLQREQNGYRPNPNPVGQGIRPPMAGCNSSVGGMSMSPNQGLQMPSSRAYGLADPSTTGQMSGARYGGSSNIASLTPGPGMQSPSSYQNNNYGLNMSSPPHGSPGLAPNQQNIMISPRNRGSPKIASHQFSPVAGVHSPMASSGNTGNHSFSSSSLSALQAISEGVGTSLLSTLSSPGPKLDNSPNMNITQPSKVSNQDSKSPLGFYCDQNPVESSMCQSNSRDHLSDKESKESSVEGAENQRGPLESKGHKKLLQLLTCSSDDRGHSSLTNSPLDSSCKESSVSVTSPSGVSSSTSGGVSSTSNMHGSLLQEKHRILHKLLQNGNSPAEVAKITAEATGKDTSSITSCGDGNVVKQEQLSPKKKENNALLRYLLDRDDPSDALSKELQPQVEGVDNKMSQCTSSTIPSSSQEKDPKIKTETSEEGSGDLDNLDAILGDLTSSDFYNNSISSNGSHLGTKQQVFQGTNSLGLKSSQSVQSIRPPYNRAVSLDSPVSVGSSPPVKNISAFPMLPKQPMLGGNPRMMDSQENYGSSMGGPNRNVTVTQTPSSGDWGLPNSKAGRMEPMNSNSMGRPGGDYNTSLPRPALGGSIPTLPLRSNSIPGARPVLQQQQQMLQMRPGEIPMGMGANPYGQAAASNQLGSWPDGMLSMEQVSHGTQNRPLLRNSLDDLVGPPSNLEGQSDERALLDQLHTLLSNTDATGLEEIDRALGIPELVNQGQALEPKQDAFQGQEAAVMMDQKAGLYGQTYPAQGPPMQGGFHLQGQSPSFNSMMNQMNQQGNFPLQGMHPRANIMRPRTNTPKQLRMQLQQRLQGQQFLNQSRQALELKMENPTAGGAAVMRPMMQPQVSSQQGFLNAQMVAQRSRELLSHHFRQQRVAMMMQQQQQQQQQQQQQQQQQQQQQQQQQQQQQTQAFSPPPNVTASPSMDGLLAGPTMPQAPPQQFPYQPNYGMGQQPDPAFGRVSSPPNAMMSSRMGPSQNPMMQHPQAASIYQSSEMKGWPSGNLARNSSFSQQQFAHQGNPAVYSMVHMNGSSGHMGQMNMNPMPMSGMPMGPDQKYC

[3] = test system: transactivating tegument protein VP16 (Human herpesvirus 1), Gal4-VP16 luciferase reporter; test: VP16 transactivation inhibitors, counter-screen for SRC3 inhibitor project, cell-based, luminescence, high throughput (AID 588794; in the data active means inhibition above about 30%); details: mammalian cells, VP16-driven luciferase reporter luminescence; at 3.6 µM; stronger effect = higher value
[4] = target: Nuclear receptor coactivator 1 (Homo sapiens) (UniProt Q15788); test: SRC1 coactivator transcriptional activity inhibitors, confirmation, cell-based, luminescence, quadruplicate (AID 588820;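 active means mean inhibition above 46.68%, the untreated control wells mean plus 3 SD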;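 further: 0% = DMSO wells and 100% = gossypol 36 µM treated wells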); details: HEK293 GAL4-SRC1 luciferase reporter, at 3.6 µM, stronger effect = higher value
Sequence of Nuclear receptor coactivator 1 (Homo sapiens) (Q15788 whole entry, looked up, the tested form may be a part): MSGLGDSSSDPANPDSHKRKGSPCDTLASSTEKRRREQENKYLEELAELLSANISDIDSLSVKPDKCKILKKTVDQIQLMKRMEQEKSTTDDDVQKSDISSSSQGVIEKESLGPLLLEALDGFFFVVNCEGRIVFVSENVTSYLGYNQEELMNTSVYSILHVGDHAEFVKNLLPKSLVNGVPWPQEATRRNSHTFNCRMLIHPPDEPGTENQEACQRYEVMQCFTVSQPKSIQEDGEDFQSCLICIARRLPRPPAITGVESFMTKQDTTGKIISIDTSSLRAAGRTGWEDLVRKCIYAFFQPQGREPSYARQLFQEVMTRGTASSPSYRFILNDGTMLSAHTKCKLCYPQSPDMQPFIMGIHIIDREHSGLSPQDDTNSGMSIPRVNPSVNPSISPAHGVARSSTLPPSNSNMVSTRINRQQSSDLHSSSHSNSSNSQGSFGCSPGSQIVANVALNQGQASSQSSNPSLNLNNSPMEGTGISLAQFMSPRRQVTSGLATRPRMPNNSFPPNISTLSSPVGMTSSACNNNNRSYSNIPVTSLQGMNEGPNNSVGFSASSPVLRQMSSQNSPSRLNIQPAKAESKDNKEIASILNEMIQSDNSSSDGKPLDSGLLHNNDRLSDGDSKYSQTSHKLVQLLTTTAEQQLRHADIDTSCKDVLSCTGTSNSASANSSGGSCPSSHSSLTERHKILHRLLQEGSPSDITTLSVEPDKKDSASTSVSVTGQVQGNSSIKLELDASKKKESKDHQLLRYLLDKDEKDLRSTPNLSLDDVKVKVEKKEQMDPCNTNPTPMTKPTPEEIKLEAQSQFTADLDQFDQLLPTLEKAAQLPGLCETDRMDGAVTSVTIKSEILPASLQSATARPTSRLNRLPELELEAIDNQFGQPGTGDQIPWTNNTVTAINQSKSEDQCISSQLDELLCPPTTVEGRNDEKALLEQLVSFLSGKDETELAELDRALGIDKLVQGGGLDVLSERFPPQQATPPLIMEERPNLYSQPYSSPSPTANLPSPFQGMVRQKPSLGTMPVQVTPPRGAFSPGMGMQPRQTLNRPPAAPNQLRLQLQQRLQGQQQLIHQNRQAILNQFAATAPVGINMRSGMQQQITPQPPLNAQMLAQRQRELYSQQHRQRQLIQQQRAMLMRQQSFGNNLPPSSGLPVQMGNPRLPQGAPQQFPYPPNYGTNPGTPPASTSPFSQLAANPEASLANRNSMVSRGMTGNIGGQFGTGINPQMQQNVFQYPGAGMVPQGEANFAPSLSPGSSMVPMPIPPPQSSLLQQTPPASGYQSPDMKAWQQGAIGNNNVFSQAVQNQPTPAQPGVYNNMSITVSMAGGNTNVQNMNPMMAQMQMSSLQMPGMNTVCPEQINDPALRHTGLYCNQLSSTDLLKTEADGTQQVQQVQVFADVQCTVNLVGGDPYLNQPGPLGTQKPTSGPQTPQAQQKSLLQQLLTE

[5] = VP16 transactivation inhibitors, counter-screen for SRC1 inhibitor project, cell-based, luminescence, high throughput (AID 588824; in the data active means inhibition above about 25%); details: cell-based VP16 transactivation luciferase luminescence; at 3.6 µM; stronger effect = higher value
[6] = StAR promoter reporter inhibitors, counter-screen for LRH-1 inverse agonist project, cell-based, luminescence, high throughput (AID 651611; in the data active means inhibition above about 28%); details: StAR promoter luciferase reporter counterscreen, at 3.6 µM, stronger effect = higher value
[7] = target: Nuclear receptor subfamily 5 group A member 2 (Homo sapiens) (UniProt O00482); test: LRH-1 (NR5A2) inverse agonists, retest, confirmation, cell-based, luminescence (AID 651613; in the data active means inhibition above about 42%;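 further: HEK293T cells co-transfected with LRH-1 and StAR promoter luciferase reporter; 0% = vehicle wells and 100% = parental cells lacking receptor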); details: cell-based LRH-1 luciferase reporter, inverse agonism; at 3.6 µM; stronger effect = higher value
Sequence of Nuclear receptor subfamily 5 group A member 2 (Homo sapiens) (O00482 whole entry, looked up): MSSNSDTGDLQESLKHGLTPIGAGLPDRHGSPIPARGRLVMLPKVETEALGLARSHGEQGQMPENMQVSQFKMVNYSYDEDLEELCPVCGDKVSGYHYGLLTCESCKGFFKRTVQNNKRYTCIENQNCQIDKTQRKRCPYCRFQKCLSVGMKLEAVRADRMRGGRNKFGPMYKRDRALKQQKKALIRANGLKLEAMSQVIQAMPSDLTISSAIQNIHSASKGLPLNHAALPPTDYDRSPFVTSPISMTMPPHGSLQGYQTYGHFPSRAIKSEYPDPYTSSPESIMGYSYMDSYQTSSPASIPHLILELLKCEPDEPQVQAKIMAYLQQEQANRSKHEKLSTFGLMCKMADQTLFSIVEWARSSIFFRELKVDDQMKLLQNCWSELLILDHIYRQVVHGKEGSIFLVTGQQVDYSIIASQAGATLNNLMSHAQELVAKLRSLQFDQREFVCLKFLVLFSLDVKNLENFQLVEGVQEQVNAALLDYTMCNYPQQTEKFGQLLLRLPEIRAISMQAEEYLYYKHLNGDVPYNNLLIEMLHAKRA

[8] = target: Steroidogenic factor 1 (Homo sapiens) (UniProt Q13285); test: SF1 (NR5A1) inverse agonists, counter-screen for LRH-1 inverse agonist project, cell-based, luminescence, high throughput (AID 651614; in the data active means inhibition above about 44%;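 further: cells cotransfected with StAR promoter reporter and SF1 expression vector; 0% = vehicle on cells with receptor and 100% = vehicle on cells lacking receptor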); details: cell-based SF1 luciferase reporter, at 3.6 µM, stronger effect = higher value
Sequence of Steroidogenic factor 1 (Homo sapiens) (Q13285 whole entry, looked up, the tested form may be a part): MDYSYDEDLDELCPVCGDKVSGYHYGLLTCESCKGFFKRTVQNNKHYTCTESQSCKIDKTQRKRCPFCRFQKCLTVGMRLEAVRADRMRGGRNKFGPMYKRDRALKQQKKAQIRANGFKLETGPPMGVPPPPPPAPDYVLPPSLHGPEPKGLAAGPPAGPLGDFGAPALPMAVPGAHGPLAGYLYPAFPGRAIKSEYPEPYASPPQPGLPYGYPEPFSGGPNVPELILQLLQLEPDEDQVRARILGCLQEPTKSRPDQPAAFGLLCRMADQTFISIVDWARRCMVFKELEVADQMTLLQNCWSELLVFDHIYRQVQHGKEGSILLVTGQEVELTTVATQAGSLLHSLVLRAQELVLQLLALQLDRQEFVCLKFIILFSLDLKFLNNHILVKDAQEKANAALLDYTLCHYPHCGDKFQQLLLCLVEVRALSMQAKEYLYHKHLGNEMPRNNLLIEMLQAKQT

[9] = VP16 transactivation reporter inhibitors, counter-screen for LRH-1 inverse agonist project, cell-based, luminescence, high throughput (AID 651615; in the data active means inhibition above about 33%); details: Gal4-VP16 luciferase reporter cells, at 3.6 µM, stronger effect = higher value

## O=C(N/N=C/c1c(O)ccc2ccccc12)Nc1ccccc1
[1]
  inhibition: 35.5% (active)

## CCCCCCC(=O)N1CCC(c2nc3c(nnn3Cc3ccccc3Cl)c(=O)[nH]2)CC1
[1]
  inhibition: 21.9%

## Oc1ccc(/C=N/Nc2ccnc3cc(Cl)ccc23)c(O)c1O
[1]
  inhibition: 51.8% (active)

## COc1cc(/C=N/Nc2nc3ccccc3s2)cc([N+](=O)[O-])c1O
[1]
  inhibition: 72.5% (active)

## O=C(NNc1c2ccccc2nc2ccccc12)c1ccccc1O
[1]
  inhibition: 65.5% (active)

## O=c1[nH]n2c(=O)c3c([nH]c2c1N=Nc1cccc(C(F)(F)F)c1)CCCC3
[1]
  inhibition: 60.6% (active)

## COc1ccc(-c2sc(Nc3ccc(F)c(F)c3F)nc2CCC(=O)NN)cc1
[1]
  inhibition: 24.1%

## CC(C)N(C(=O)Nc1ccc2nsnc2c1)C(C)C
[1]
  inhibition: 20.8%

## Cc1cc2nc3c(=O)n(CCc4ccccc4)c(=O)[nH]c3nc2cc1N
[1]
  inhibition: 44.2% (active)

## CCNc1ccc2noc3c2c1C(=O)c1ccccc1-3
[1]
  inhibition: 87.6% (active)

## CCCCCCn1c(=O)[nH]c2nc3cc(N)ccc3nc2c1=O
[1]
  inhibition: 37.6% (active)

## O=c1[nH]c(N/N=C\c2ccc3c(c2)OCO3)nc2ccccc12
[1]
  inhibition: 24.6%

## Brc1ccc(C2Nc3cccc4cccc(c34)N2)s1
[1]
  inhibition: 20.5%

## Cc1cc(N)ccc1N1CCCC1
[1]
  inhibition: 7.13%

## Cc1ccc(-c2c(C(=O)N/N=C/c3c[nH]c4ccccc34)nnn2-c2nonc2N)cc1
[1]
  inhibition: 21.9%

## Nc1[nH]n(-c2ccccc2)c(=O)c1N=Nc1ccc2ncsc2c1
[1]
  inhibition: 31.1% (active)

## Cc1ccc(NC(=S)NNc2ccc([N+](=O)[O-])cc2S(=O)(=O)Nc2ccccc2C(=O)O)cc1C
[1]
  inhibition: 60.2% (active)

## N#C/C(=C/c1ccc(O)c(O)c1)c1nc2ccccc2[nH]1
[1]
  inhibition: -30.6%

## COc1ccc2noc3c2c1C(=O)c1ccccc1-3
[1]
  inhibition: 22.2%

## O=C(c1ccc2c(c1)OCO2)N1CCCC(c2ccccc2)C1 (stereo not given)
[1]
  inhibition: 22%

## Cc1cc(C)c2[nH]c(O)c(N=NC(=O)c3cc4c(s3)CCCC4)c2c1
[1]
  inhibition: 31.9% (active)

## COc1cc2c(cc1OC)CN(C(=O)c1ccc3[nH]c(C)c(C)c3c1)CC2
[1]
  inhibition: 38.8% (active)

## Cc1cccc2c(N=O)c(O)[nH]c12
[1]
  inhibition: 54.3% (active)

## Cc1cc(C)c2[nH]c(O)c(N=NC3=NC(=O)CS3)c2c1
[1]
  inhibition: 32% (active)

## CN=c1scc(-c2cccs2)n1/N=C/c1ccc(O)c(O)c1O
[1]
  inhibition: 50.1% (active)

## O=C(Nc1cccc(-c2csc(Nc3ccc(Cl)cc3)n2)c1)c1cc([N+](=O)[O-])cc(C(F)(F)F)c1
[1]
  inhibition: -16.1%

## Cc1ccc(S(=O)(=O)/N=C2/C=C(Sc3ncn[nH]3)C(=O)c3ccccc32)cc1
[1]
  inhibition: 54.4% (active)

## Cc1ccc(Nc2nnc(SCC(=O)c3ccc(O)cc3O)s2)cc1
[1]
  inhibition: 40.8% (active)

## Nc1c(C(=O)Nc2ccc(Br)cc2)sc2nc(-c3ccco3)ccc12
[1]
  inhibition: 34.4% (active)

## O=C(NCCC1=CCCCC1)C1CCN(S(=O)(=O)c2cccs2)CC1
[1]
  inhibition: 25.6%

## COc1ccc(-c2cc(-c3ccc(Cl)cc3)n[nH]2)c(O)c1
[1]
  inhibition: 16.9%

## O=C(Nc1ccc(-c2csc(Nc3ccc(Cl)cc3)n2)cc1)c1cccc(C(F)(F)F)c1
[1]
  inhibition: -1.3%

## COc1cc(NC(=O)c2cc3ccccc3cc2O)c(OC)cc1Cl
[1]
  inhibition: 9.45%

## COc1ccc(/C=N/Nc2snc(SC)c2C#N)cc1OC
[1]
  inhibition: 24.9%

## COc1ccc(-c2cc(C(=O)N3CCN(C(=O)c4ccccc4F)CC3)[nH]n2)cc1
[1]
  inhibition: 21.7%

## COc1cc2c(C#N)c(N3CCc4ccccc4C3)nc(N)c2c(N)n1
[1]
  inhibition: 32.4% (active)

## O=c1c2ccccc2nc(N/N=C/c2c(O)ccc3ccccc23)n1O
[1]
  inhibition: 43.9% (active)
[2]
  inhibition: 55.4% (active)
[3]
  inhibition: 78.8% (active)
[4]
  inhibition: 20.9%
[5]
  inhibition: 76.4% (active)
[6]
  inhibition: 81.4% (active)
[7]
  inhibition: 101% (active)
[8]
  inhibition: 90.2% (active)
[9]
  inhibition: 78.3% (active)
